Experimental data reported in PubChem BioAssay (NCI).
The panel holds about 83,000 compounds, 20% with a hit somewhere; the sample as a whole holds those more often.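 Single-concentration screen, 48 h exposure, 96-well plates. Endpoint: percent growth. Below 10 = active.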 Unmarked numbers belong to inactive results. The source made the active and inactive calls.

tested on: SK-OV-3 ovarian; assay: NCI-60 one-dose screen, 48 h (100 = growth as untreated, 0 = no growth, -100 = all killed); details: 10 µM unless noted

| Compound | growth |
| --- | --- |
| COc1ccc(C(=O)/C(=N/Nc2ccccc2)c2ccc(OC)cc2)cc1 | 104% |
| Cn1c(=O)c2[nH]c(CC(=O)O)nc2n(C)c1=O | 106% |
| C=CC1=NC(C)(C)CC(C)O1 (stereo not drawn) | 108% |
| O=C(Nc1ccccc1)c1ccco1 | 103% |
| CCOC(=O)CNC | 106% |
| Cc1cc(Cl)cc(Cc2cc(Cl)cc(C)c2O)c1O | 51.5% |
| CC12CCC3c4ccc(O)cc4CCC3C1CCC2=O (stereo not drawn) | 117% |
| Cc1onc(-c2ccccc2Cl)c1C(=O)Cl | 99% |
| Nc1cc(N)ncn1 | 125% |
| ClCC(Cl)C1CCC(Cl)C(Cl)C1 (stereo not drawn) | 100% |
| O=[N+]([O-])c1ccc(-c2nc(N(CCO)CCO)c3ccccc3n2)o1 | -4.36% (active) |
| C=CCC(OC(C)=O)c1ccc(OC)c(OC)c1 (stereo not drawn) | 126% |
| C/C(Cc1ccccc1)=N\O | 128% |
| O=C(NCc1ccccc1)c1cccc([N+](=O)[O-])c1 | 108% |
| OCc1cccnc1 | 107% |
| Cc1onc(-c2c(F)cccc2Cl)c1-c1ncc(-c2ccc(Br)cc2)o1 | 66.1% |
| CC(C)c1ncc([N+](=O)[O-])n1C | 112% |
| Oc1ccc(CCC2CCNc3ccccc32)cc1 (stereo not drawn) | 73.1% |
| c1ccc2[nH]c(Cc3nc4ccccc4[nH]3)nc2c1 | 126% |

| Compound | growth |
| --- | --- |
| CCOC(=O)C(CCC#N)(CCC#N)C(=O)OCC | 108% |
| CCOC(=O)C(COS(C)(=O)=O)(COS(C)(=O)=O)C(=O)OCC | 104% |
| CC(C)C(C)(C)C(=O)C(C)(C)C(C)(C)C | 82.8% |
| CC(=O)O[C@H]1CC[C@]2(C)C3=C(C(=O)C[C@H]2C1(C)C)[C@]1(C)CC[C@H]([C@H](C)CCC(=O)O)[C@@]1(C)CC3=O | 99.3% |
| CC(=O)OCC1CCC(COC(C)=O)CC1 (stereo not drawn) | 87.9% |
| CC(=O)NNC(=S)N/C=C/c1c(C)ccc([N+](=O)[O-])c1[N+](=O)[O-] | 105% |
| CCOC(=O)c1c[nH][nH]c1=O | 110% |
| O=S(Cc1ccccc1)/C(=C/NC(=S)Nc1ccccc1)c1ccccc1 (stereo not drawn) | 91.4% |
| CCOc1ccc(NC(=S)N2CCC(CCCC3CCN(C(=S)Nc4ccc(OCC)cc4)CC3)CC2)cc1 | 91.1% |
| COc1ccc(C)cc1NC(=O)SC(C)C | 111% [100 µM] |
| Nc1ncnc(Nc2ccc(C(F)(F)F)cc2)n1 | 100% |
| Cc1c(Cl)cccc1N=C=S | 104% |
| O=C(OC1CCCC1)c1ccccc1Cl | 108% |
| BrCc1cccc(C[P+](c2ccccc2)(c2ccccc2)c2ccccc2)c1 | 90.2% |
| Cc1c(-c2ccc(C3CCCCC3)cc2)nc2ccc(F)cc2c1C(=O)O | 58.2% |
| CC(=O)NC(CCc1ccc(Cl)c(Cl)c1)c1cccc(O)c(=O)c1 (stereo not drawn) | 12.7% |
| COc1cccc(C(=O)NNC(=O)c2cccc3ccccc23)c1 | 100% |
| O=C(CCl)Nc1ccccc1SCc1cc(Cl)cc2c1OCOC2 | 80.8% |
| CCN(CC)c1ccc2nc3ccc(N=Nc4ccc(N(C)C)cc4)cc3[n+](-c3ccccc3)c2c1 | -8.27% (active) |
